According to PubChem BioAssay (NCI):
This is part of a sample that, as a whole, favours compounds with a hit. Of some 79,000 tested, about 15% had one in any assay. A number with no mark means an inactive call. The source made the active and inactive calls. Rule as the data show it: active = growth inhibition above about 70%; inactive = the rest.

test: NCI Yeast Anticancer Drug Screen. Data for the CLN2oe strain (AID 163);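 also: 0% = growth of vehicle-only control cultures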; details: S. cerevisiae CLN2oe strain, at 11.0 µM, active compounds read high
Method in brief: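 Strain altered in cell-cycle control, incubated with compound; growth compared to solvent-treated controls.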

Structure (SMILES) | growth inhibition
COc1ccc2nc3cccc([N+](=O)[O-])c3c(NCCNCCN(C)C)c2c1 | -11%
Cc1cccc(/C=N/NC(=S)NC2CCCCC2)n1 | -23%
COC(=O)C(=O)c1c(-c2ccc(Cl)c(Cl)c2)[nH]c2[nH]n(-c3ccccc3)c(=O)c2c1=O | 64%
c1ccc([P+](CCN2Cc3ccccc3C2)(c2ccccc2)c2ccccc2)cc1 | 29%
Cc1cc(C)c2[s+]snc2c1 | -4%
CC(C)(Br)C(=O)/C=C/c1ccccc1 | -5%
Cc1ccc(S(=O)(=O)NC(=O)C2C(=O)CC3(CCCCC3)CC2=O)cc1 | 4%
NC(=S)N1N=C2c3ccccc3CC[C@H]2[C@@H]1c1ccc(Cl)cc1 | 18%
O=[N+]([O-])/C=C/c1cc2ccc3ccccc3c2[nH]1 | 31%
O=C1C(=C2CCCC2)CCC1CN1CCCCC1 (configuration not stated) | -1%
OC(CC(O)(C(F)(F)F)C(F)(F)F)c1ccc(C(O)CC(O)(C(F)(F)F)C(F)(F)F)cc1 (configuration not stated) | 99% (active)
COc1cc2c(cc1OC)[C@@H](Nc1ccc(C#N)cc1)C1COC(=O)[C@@H]1C2c1cc(OC)c(O)c(OC)c1 (some centres not stated) | 11%
O=c1cccccc1[O-].O=c1cccccc1[O-].O=c1cccccc1[O-].[Eu+3] | 25%
O=C1c2ccccc2C(=O)c2sc(Nc3ccccc3Cl)nc21 | 94% (active)
NC(CCCCCCCCCCCCC(N)C(=O)c1ccccc1)C(=O)c1ccccc1 (configuration not stated) | 52%
CC1=C(C)C(=O)C2=C(OCCO2)C1=O | 3%
c1ccc(-c2cc(C3CO3)c3ccccc3n2)cc1 (configuration not stated) | -11%
S=C1C(=Nc2ccccc2)N(c2ccccc2)/C(=N\c2ccccn2)N1c1ccccc1 | 37%

Structure (SMILES) | growth inhibition
CCC(OC(C)=O)C1CC(C(C)C)CCC1C (configuration not stated) | 2%
CC(C)=CCc1c2c(c(O)c3c(=O)c(-c4ccc(O)c(O)c4)coc13)C=CC(C)(C)O2 | 95% (active)
O=C(NC(N1CCN(c2cc3c(cc2F)c(=O)c(C(=O)O)cn3C2CC2)CC1)(C(F)(F)F)C(F)(F)F)c1ccccc1 | 1%
Fc1cc(F)c(F)c(S)c1F | 8%
COc1ccc2cc3c4cc5c(cc4cc[n+]3cc2c1OC)OCO5 | 49%
CCCCCCCCNCCCCCCCC | 60%
Nc1cc(Cl)ccc1Nc1ccccc1 | -1%
O=C(/C(=C/c1ccc(O)cc1)c1ccccc1)c1ccccc1 | 61%
O=Cc1ccccc1C=O | 3%
C1=CCN([B-](c2ccccc2)[C+]2CCCCC2)C=C1 | 1%
CC/C(=C(\c1ccccc1)c1ccc(OCC[N+](C)(C)C)cc1)c1ccccc1 | 98% (active)
O=S(=O)(c1cccc(C(F)(F)F)c1)N1c2ccccc2-n2cccc2C1c1cccnc1 (configuration not stated) | 74% (active)
Nc1ccc2c(c1)C(=O)c1c(F)cccc1-2 | 8%
CN(C)/C(=N/C(=S)Nc1ccccc1)SCc1ccccc1 | -13%
CCN(CC)C(=S)N/N=C(\C)c1ccccc1O | 42%
CC(C)OC(=O)NNc1cc(Cl)ccc1Cl | 29%
CC(C)CCC[C@@H](C)[C@H]1CC[C@H]2[C@@H]3CC[C@H]4C[C@H](N)CC[C@]4(C)[C@H]3CC[C@]12C | -4%
O=C1c2ccccc2-c2ccc(N=Cc3ccccc3)cc21 | -13%

same assay, conditions: S. cerevisiae CLN2oe strain, at 33.0 µM, active compounds read high

Structure (SMILES) | growth inhibition
COc1ccc2nc3cccc([N+](=O)[O-])c3c(NCCNCCN(C)C)c2c1 | 3%
Cc1cccc(/C=N/NC(=S)NC2CCCCC2)n1 | 18%
COC(=O)C(=O)c1c(-c2ccc(Cl)c(Cl)c2)[nH]c2[nH]n(-c3ccccc3)c(=O)c2c1=O | 64%
c1ccc([P+](CCN2Cc3ccccc3C2)(c2ccccc2)c2ccccc2)cc1 | 50%
Cc1cc(C)c2[s+]snc2c1 | -1%
CC(C)(Br)C(=O)/C=C/c1ccccc1 | 4%
Cc1ccc(S(=O)(=O)NC(=O)C2C(=O)CC3(CCCCC3)CC2=O)cc1 | 77% (active)
NC(=S)N1N=C2c3ccccc3CC[C@H]2[C@@H]1c1ccc(Cl)cc1 | 42%
O=[N+]([O-])/C=C/c1cc2ccc3ccccc3c2[nH]1 | 63%
O=C1C(=C2CCCC2)CCC1CN1CCCCC1 (configuration not stated) | 40%
OC(CC(O)(C(F)(F)F)C(F)(F)F)c1ccc(C(O)CC(O)(C(F)(F)F)C(F)(F)F)cc1 (configuration not stated) | 99% (active)
COc1cc2c(cc1OC)[C@@H](Nc1ccc(C#N)cc1)C1COC(=O)[C@@H]1C2c1cc(OC)c(O)c(OC)c1 (some centres not stated) | 38%
O=c1cccccc1[O-].O=c1cccccc1[O-].O=c1cccccc1[O-].[Eu+3] | 92% (active)
O=C1c2ccccc2C(=O)c2sc(Nc3ccccc3Cl)nc21 | 99% (active)
NC(CCCCCCCCCCCCC(N)C(=O)c1ccccc1)C(=O)c1ccccc1 (configuration not stated) | 91% (active)
CC1=C(C)C(=O)C2=C(OCCO2)C1=O | 15%
c1ccc(-c2cc(C3CO3)c3ccccc3n2)cc1 (configuration not stated) | 4%
S=C1C(=Nc2ccccc2)N(c2ccccc2)/C(=N\c2ccccn2)N1c1ccccc1 | 99% (active)

Structure (SMILES) | growth inhibition
CCC(OC(C)=O)C1CC(C(C)C)CCC1C (configuration not stated) | 0%
CC(C)=CCc1c2c(c(O)c3c(=O)c(-c4ccc(O)c(O)c4)coc13)C=CC(C)(C)O2 | 91% (active)
O=C(NC(N1CCN(c2cc3c(cc2F)c(=O)c(C(=O)O)cn3C2CC2)CC1)(C(F)(F)F)C(F)(F)F)c1ccccc1 | 15%
Fc1cc(F)c(F)c(S)c1F | 69%
COc1ccc2cc3c4cc5c(cc4cc[n+]3cc2c1OC)OCO5 | 79% (active)
CCCCCCCCNCCCCCCCC | 97% (active)
Nc1cc(Cl)ccc1Nc1ccccc1 | 3%
O=C(/C(=C/c1ccc(O)cc1)c1ccccc1)c1ccccc1 | 99% (active)
O=Cc1ccccc1C=O | 22%
C1=CCN([B-](c2ccccc2)[C+]2CCCCC2)C=C1 | 32%
CC/C(=C(\c1ccccc1)c1ccc(OCC[N+](C)(C)C)cc1)c1ccccc1 | 99% (active)
O=S(=O)(c1cccc(C(F)(F)F)c1)N1c2ccccc2-n2cccc2C1c1cccnc1 (configuration not stated) | 94% (active)
Nc1ccc2c(c1)C(=O)c1c(F)cccc1-2 | 14%
CN(C)/C(=N/C(=S)Nc1ccccc1)SCc1ccccc1 | -6%
CCN(CC)C(=S)N/N=C(\C)c1ccccc1O | 96% (active)
CC(C)OC(=O)NNc1cc(Cl)ccc1Cl | 50%
CC(C)CCC[C@@H](C)[C@H]1CC[C@H]2[C@@H]3CC[C@H]4C[C@H](N)CC[C@]4(C)[C@H]3CC[C@]12C | -16%
O=C1c2ccccc2-c2ccc(N=Cc3ccccc3)cc21 | -8%
